Source: PubChem
Shown are actives, neighbours in structure and some others; about 2.8% of the full set was active somewhere.
LGR2 antag = inhibitors of bursicon-induced Drosophila LGR2 receptor cAMP signaling | HEK293 LGR2, CRE-luciferase, bursicon-stimulated, 4 h | inhibition, % at 9.99 µM | 0.35% of 380,000 active;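 active means drop in luminescence signal, shown as inhibition above about 50% in the replicate tests, limit read from the data, passing the limit was not always enough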;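 further: agonist challenge used bursicon conditioned medium at about half maximal strength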
TROY NFkB inh = TROY signaling inhibition; Q293 LMP1-TROYcd NF-kB luciferase reporter, 4 h; inhibition, % at 10 µM; 0.98% of 360,000 active;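 active means compounds whose plate-normalised and pattern-corrected inhibition of the luciferase reporter signal at the single screening dose is 50% or more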
TWEAK Fn14 block = TWEAK-Fn14 signaling inhibition. TWEAK-stimulated Fn14 reporter cells, luciferase luminescence, 8 h. inhibition, % at 10 µM. 2% of 360,000 active; in the data active means inhibition above about 50%
EWS-Fli inh = EWS/Fli transcriptional activity inhibition; A673 NR0B1-luciferase reporter, viability-normalised; inhibition, % at 12.6 µM; 0.67% of 350,000 active; AID 651661;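 active means mean inhibition of at least 50% after viability correction, with every replicate also passing that limit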;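 further: firefly luciferase signal divided by Alamar Blue viability fluorescence both relative to DMSO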
PAX8 inh HTS = PAX8 transcriptional activity inhibition; RMG-I TPO-luciferase reporter, SteadyGlo, 24 h; inhibition, % at 12.6 µM; 1.2% of 360,000 active; AID 652154;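 active means mean replicate inhibition at least 60% with every replicate also reaching 60%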;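 further: luciferase light reporting Pax8 driven TPO promoter activity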
Of the large screens only hits and unclear results are named; the others gave an inactive call.

COc1cc(/C=C(\C#N)c2nc3ccc(C)cc3[nH]2)cc([N+](=O)[O-])c1O	TWEAK Fn14 block 51
CO[C@@H]1CN(C)C(=O)c2cc(NC(=O)c3cnccn3)ccc2OC[C@H](C)N(C(C)=O)C[C@@H]1C	none (no result: TROY NFkB inh, TWEAK Fn14 block)
C[C@H](CO)N1C[C@H](C)[C@H](CN(C)Cc2ccccn2)Oc2ncc(C3=CCCC3)cc2C1=O	none (no result: TROY NFkB inh, TWEAK Fn14 block)
CC1CCN(C(=O)c2cc(-c3ccc4c(c3)OCO4)on2)CC1	TWEAK Fn14 block 53
Cn1c(CCN2CCCCC2)nc2cc(NC(=O)COc3ccc(Cl)cc3)ccc21	none
Cc1ccc(-c2nc(N)sc2-c2ccccc2)cc1C	TROY NFkB inh 53.1, TWEAK Fn14 block 85.6 (no result: EWS-Fli inh)
CCN(CC)CCC(=O)N1C/C(=C/c2ccccc2)C(=O)/C(=C\c2ccccc2)C1	LGR2 antag 92, TROY NFkB inh 63, TWEAK Fn14 block 107, EWS-Fli inh 82
COc1ccccc1-n1cc([C@@H]2C[C@H]3CN(c4ccccc4)C(=O)[C@]34CCCN24)cn1	TWEAK Fn14 block 80.0, PAX8 inh HTS 97.8
C[C@@H]1CN([C@H](C)CO)C(=O)c2cccc(NC(=O)c3ccc(-c4nccs4)cc3)c2O[C@@H]1CN(C)Cc1ccc(C(=O)O)cc1	none (no result: TROY NFkB inh, TWEAK Fn14 block, PAX8 inh HTS)
Cn1c2ccccc2c(=O)c2cc(C#CC3(O)CCCCC3)ccc21	LGR2 antag 82.3, TROY NFkB inh 88.1, TWEAK Fn14 block 89.7, EWS-Fli inh 67.8
CCCCN(CC)C(=O)c1cc2cc3ccc(OC)cc3nc2o1	none (no result: LGR2 antag, EWS-Fli inh)
CN(C)C(=O)C[C@H]1CC[C@H]2[C@@H](COc3ccc(NC(=O)C4CCOCC4)cc3C(=O)N2C)O1	none (no result: TROY NFkB inh, TWEAK Fn14 block)
C[C@H]1CN([C@@H](C)CO)C(=O)Cc2cc(NC(=O)C3CCCCC3)ccc2O[C@H]1CN(C)Cc1ccccc1	none (no result: TROY NFkB inh, TWEAK Fn14 block)
CCOC(=O)/C=C/S(=O)(=O)c1ccc(NC(C)=O)cc1	none (no result: LGR2 antag, EWS-Fli inh, PAX8 inh HTS)
CCCNC(=O)[C@@H]1[C@@H](CO)[C@@H]2Cn3c(ccc(-c4ccccc4)c3=O)[C@H]1N2C(=O)CC1CC1	none (no result: TROY NFkB inh, TWEAK Fn14 block)
CC(C)(C)c1ccc(C2CC2C(=O)N/N=C\c2ccc[nH]2)cc1 (stereo unspecified)	EWS-Fli inh 62.5
O=S(=O)(c1ccc(-c2ccccc2)cc1)N1CCN(Cc2cccc(OCCO)c2)CC1	none (no result: LGR2 antag, TROY NFkB inh, TWEAK Fn14 block)
Cc1ccccc1-n1c(C)cc(/C=C(\C#N)C(=O)NCC2CCCO2)c1C (stereo unspecified)	TROY NFkB inh 59.0, TWEAK Fn14 block 56.0 (no result: EWS-Fli inh)
CCN(C(=S)Nc1cc(S(=O)(=O)N2CCOCC2)ccc1Cl)c1cccc2ccccc12	TWEAK Fn14 block 86.7
CC(=O)N1[C@@H]2CN(S(=O)(=O)c3ccc(F)cc3)c3ccccc3[C@@H]2[C@@H]1CO	none (no result: TROY NFkB inh, TWEAK Fn14 block)
COc1cc(/C=N/Nc2snc(SC)c2C#N)cc(OC)c1OC	TWEAK Fn14 block 92 (no result: LGR2 antag, TROY NFkB inh, EWS-Fli inh, PAX8 inh HTS)
Cc1ccc(Cl)cc1N1CCN(C(=O)c2cc3c(=O)[nH]c4ccccc4c3n2C)CC1	LGR2 antag 64.5 (no result: EWS-Fli inh)
C[C@@H]1CN([C@H](C)CO)C(=O)c2cc(-c3cccc(F)c3)cnc2O[C@@H]1CN(C)S(=O)(=O)c1cccc(F)c1	none (no result: TROY NFkB inh, TWEAK Fn14 block, PAX8 inh HTS)
O=C(Nc1ccc(NC(=O)c2ccccc2F)cn1)c1ccco1	TWEAK Fn14 block 53
C[C@H](CO)N1C[C@H](C)[C@@H](CN(C)Cc2ccccn2)Oc2cc(-c3ccc(C#N)cc3)ccc2S1(=O)=O	none (no result: TROY NFkB inh, TWEAK Fn14 block)
N#CCC(=O)NNC(=S)Nc1ccccc1C(F)(F)F	TWEAK Fn14 block 65
Cc1ccccc1NCc1ccc(O)c2ncccc12	TWEAK Fn14 block 59 (no result: PAX8 inh HTS)
O=C(NCc1ccccn1)C1CCN(S(=O)(=O)c2ccccc2)CC1	TWEAK Fn14 block 88.2 (no result: LGR2 antag, TROY NFkB inh, EWS-Fli inh, PAX8 inh HTS)
CC(C)C[C@@H](CN1CCCC1CN1C(=S)NC[C@@H]1Cc1ccc(O)cc1)N1C[C@H](Cc2ccccc2)N(CC2CCCCCC2)C1=S (stereo partly specified)	none
COc1ccccc1CN(C)C(=O)c1cc(-c2cccs2)nc2ccccc12	TWEAK Fn14 block 74
Cc1ccc(N=C2C(=O)Nc3ccc(C)c(Br)c32)cc1	none (no result: LGR2 antag, EWS-Fli inh, PAX8 inh HTS)
CCOC(=O)N1CCN(C(=O)c2ccc3c(c2)sc2nc(-c4ccc(OC)cc4)cn23)CC1	none (no result: EWS-Fli inh, PAX8 inh HTS)
CCNC(=O)c1cc2c(c(-c3cccc(-c4cc5ccccc5o4)c3)n1)[C@H](CCO)N(C(=O)NC(C)C)C2	TWEAK Fn14 block 53
CO[C@@H]1CC[C@H]2CCN(C)C(=O)[C@@H](C)N(C)C(=O)c3cc(C#N)ccc3OC[C@@H]1O2	none (no result: TROY NFkB inh, TWEAK Fn14 block)
C[C@H](CO)N1C[C@H](C)[C@H](CN(C)C(=O)C2CCC2)Oc2cc(Br)ccc2S1(=O)=O	none (no result: TROY NFkB inh, TWEAK Fn14 block, PAX8 inh HTS)
O=C(c1ccco1)N1N=C(c2ccc(Br)cc2)CC1(O)C(F)(F)F (stereo unspecified)	PAX8 inh HTS 97
O=C(/C=C/c1ccccc1)c1ccccc1	none
ClC(Cl)(c1nnnn1-c1ccccc1)c1nnnn1-c1ccccc1	TROY NFkB inh 59 (no result: EWS-Fli inh)
O=C(NCc1ccccc1)C1=C[C@@H](c2csc3ccccc23)C[C@@H](OCCCCO)O1	PAX8 inh HTS 77 (no result: TROY NFkB inh, TWEAK Fn14 block)
C[C@@H]1CN([C@@H](C)CO)C(=O)c2cc(NC(=O)Nc3cccc4ccccc34)ccc2O[C@@H](C)CCCCO[C@@H]1CN(C)S(=O)(=O)c1cn(C)cn1	none (no result: TROY NFkB inh, TWEAK Fn14 block)
O=C(Nc1ccc(N2CCCCC2)cc1)c1cncc(Br)c1	none (no result: LGR2 antag, EWS-Fli inh, PAX8 inh HTS)
C[C@@H]1CN([C@H](C)CO)C(=O)c2cccc(NC(=O)C3CC3)c2O[C@H]1CN(C)CC1CC1	none (no result: TROY NFkB inh, TWEAK Fn14 block)
C[C@H]1CCCCO[C@H](CN(C)Cc2ccccc2)[C@@H](C)CN([C@@H](C)CO)C(=O)c2cc(NC(=O)Cc3ccccc3)ccc2O1	none (no result: TROY NFkB inh, TWEAK Fn14 block)
COc1cc(/C=C(\C#N)c2nc3ccccc3[nH]2)ccc1Oc1ccc([N+](=O)[O-])cn1	TROY NFkB inh 52 (no result: EWS-Fli inh, PAX8 inh HTS)
COc1ccc(S(=O)(=O)Nc2cccc3c2O[C@@H](CN(C)Cc2ccc(C(=O)Nc4ccccc4N)cc2)[C@@H](C)CN([C@H](C)CO)C3=O)cc1	none (no result: TROY NFkB inh, TWEAK Fn14 block)
COc1ccc(NS(=O)(=O)c2cc(NC(=O)CCSc3ccccc3)ccc2OC)cc1	TWEAK Fn14 block 58 (no result: EWS-Fli inh)
O=C(CC(c1ccccc1)c1ccccc1)Nc1ccncc1	none
Cc1noc(C)c1NC(=O)N(C)C[C@@H]1Oc2ccc(NC(=O)NC(C)C)cc2CC(=O)N([C@@H](C)CO)C[C@H]1C	none (no result: TROY NFkB inh, TWEAK Fn14 block)
CCCC1Cc2c(sc3nc(SC)nc(N)c23)CO1 (stereo unspecified)	TWEAK Fn14 block 68.1 (no result: LGR2 antag, EWS-Fli inh, PAX8 inh HTS)
Cc1ccc(S(=O)(=O)N[C@H]2CC[C@H](CC(=O)N3CCC(Cc4ccccc4)CC3)O[C@H]2CO)cc1	none (no result: TROY NFkB inh, TWEAK Fn14 block)
Cc1cc(C(=O)Nc2ccc(Cl)cc2)c(C)n1Cc1cccs1	TROY NFkB inh 51, TWEAK Fn14 block 60
